Reference: PubChem BioAssay (NCI)
The panel holds about 83,000 compounds, 20% with a hit somewhere; the sample as a whole holds those more often.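 For each line, cells grew in 96-well plates with the test compound present at a single concentration for 48 hours.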 Unmarked numbers belong to inactive results. Activity calls are given as the source filed them.

What follows are compounds tested on NCI-H226 lung (assay: NCI-60 one-dose screen, 48 h (100 = growth as untreated, 0 = no growth, -100 = all killed)). Conditions: 10 µM unless noted.
Description: Growth inhibition of the NCI-H226 human Non-Small Cell Lung tumor cell line is measured as a screen for anti-cancer activity. Cells are grown in 96 well plates and exposed to the test compound for 48 hours. Compounds are tested at a single concentration, which is 10^-5 M for most compounds. The reported endpoint is percent growth (GI% or GIPRCNT), where numbers from 0 - 100% represent growth inhibition, and numbers from -100% - 0 represent cell death. For example, a value of 40 represents 60% growth inhibition. A value of 0 means no net growth occurred over the course of the experiment. A value of -40 indicates 40% of cells at the beginning of the experiment died by the end of the experiment. A value of -100 means all cells are dead at the end of the experiment.
NCI-60 Human Tumor Cell Lines Screen was performed using the standard one-dose NCI protocol, which is described in more detail at https://dtp.cancer.gov/discovery_development/nci-60/default.htm.
Compounds with GIPRCNT values below 10 were considered active. Activity score was based on GIPRCNT using the following formula: […]
Score is 0 for GIPRCNT values of 100 or above, 50 for GIPRCNT values of 0, and 100 for GIPRCNT values of -100.

Structure (SMILES) | growth
CCCCCc1ccc(S(=O)(=O)Nc2cccc(-c3csc(NC(=O)CN4CCN(C)CC4)n3)c2)cc1 | 93.3%
COc1ccc(/C=C/C(=O)c2cccc(NC(=O)CSc3nc4ccccc4c(=O)n3-c3ccccc3)c2)cc1OC | 93.2%
O=S(=O)(NCCNc1nccc(-n2cnc3ccccc32)n1)c1ccc(Br)cc1 | 76.5%
C[C@H](CCC(=O)NCc1ccc(C(=O)Nc2ccccc2N)cc1)[C@H]1CC[C@H]2[C@@H]3[C@@H](O)C[C@@H]4C[C@H](O)CC[C@]4(C)[C@H]3CC[C@]12C | 57.1%
c1ccc(C(c2nc3ncncc3[nH]2)N2CSc3nc4ncncc4n3C2)cc1 (stereo not given) | 56.2%
Cc1cc(-c2ccc(Cl)cc2)n(Cc2nnc(SCC(=O)Nc3ccc(S(N)(=O)=O)cc3)n2C2CCCCC2)n1 | 93.5%
COc1cccc(N2CCN(c3ncnc4c3[nH]c3ccc(F)cc34)C[C@H]2C)c1 | 33.5%
NC(N)=Nc1ccc(Oc2cccc(Nc3ccc(Cl)c(C(F)(F)F)c3)c2)cn1 | -48.8% (active)
COc1c(N2CC3CCCNC3C2)c(F)cc2c(=O)c(C(=O)N/N=C/c3ccc4c(c3)OCO4)cn(C3CC3)c12 (stereo not given) | 86.5%
CNC(=O)c1cc(Oc2ccc3nc(NC(=O)c4cc(N5CCOCC5)cc(C(F)(F)F)c4)sc3c2)ccn1 | 85.4%
O=C1CCCc2nc(Nc3ccc(S(=O)(=O)Nc4ccc([N+](=O)[O-])cc4)cc3)ncc21 | 109%
COc1ccc(/C=N/NC2=NC3C(S2)N(C)C(=O)N3C)cc1 (stereo not given) | 57.9%
COc1cc(C2N=C(NNc3ccccc3)NC(C)=C2C(C)=O)ccc1O (stereo not given) | 86.5%
COc1c(N2CC3CCCNC3C2)c(F)cc2c(=O)c(C(=O)N/N=C/c3ccc(N(C)C)cc3)cn(C3CC3)c12 (stereo not given) | 98.5%
C=CCn1c(-c2nc3ccc(C(=C(C#N)C#N)c4ccccc4)cc3[nH]2)cc2cc(Br)ccc21 | 66.4%
Cc1nc(-c2ccccc2O)ccc1C(=O)N=Nc1c(O)[nH]c2ccc(Br)cc12 | 81.4%
CCOC(=O)c1c(NC(=O)c2ccccc2C(F)(F)F)sc2c1CCC(=O)C2 | 60.8%
N#Cc1cccc(NC(=O)c2cc(-c3ccc(F)cc3F)ccc2O)c1 | 12%
CC(=O)c1cc(C(=O)c2ccc(Br)cc2)n2cc(C)cc(C)c12 | 86.4%
CCN1CCN(Cc2cn(-c3ccc(S(N)(=O)=O)cc3)nn2)CC1 | 96.5%

Structure (SMILES) | growth
NS(=O)(=O)c1ccc(Nc2nc(N/N=C/c3c[nH]c4ccccc34)nc(Nc3ccccc3)n2)cc1 | 42%
O=S(=O)(Oc1ccc(-c2nnc(Nc3ccccc3)s2)cc1)C(F)(F)C(F)(F)C(F)(F)C(F)(F)C(F)(F)C(F)(F)F | 99.6%
Nc1nc(-c2cccc([N+](=O)[O-])c2)c(N=Nc2ccc(Br)cc2)s1 | -39.2% (active)
Cc1cc(C)c(N2C(=O)CC(Nc3ccc(Cl)cc3Cl)C2=O)c(C)c1 (stereo not given) | 107%
CC(=O)Nc1cccc(Nc2nc(N[C@@H](C)c3ccccc3)c3ccccc3n2)c1 | 6.42% (active)
Cn1ccnc1C(=O)/C=C/c1ccc(CNC(=O)c2ccc(Cl)cc2)cc1 | 4.1% (active)
C=C(C=O)[C@@H]1CC[C@]2(CO)CC[C@]3(C)[C@H](CC[C@@H]4[C@@]5(C)CCCNC(C)(C)[C@@H]5CC[C@]43C)[C@@H]12 | 76.5%
COc1cc(-c2nn(C(C)(C)C)cc2-c2ccnc(NCCCNS(=O)(=O)c3cccc(F)c3)n2)ccc1Cl | 69.4%
CCCSc1nc(Nc2ccc(/C(C)=N\NC(N)=S)cc2)c(C#N)c(-c2ccccc2)n1 | 49.4%
Cc1ccc(-n2cc(/C=N/NC(=O)c3nc(N)n[nH]3)c(-c3ccc(S(C)(=O)=O)cc3)n2)cc1 | 102%
CNC(=O)c1cc(-c2ccc(NS(=O)(=O)c3ccc(C)cc3)cc2)nc2cccnc12 | 88.7%
COc1ccccc1-n1cc(C#N)c(N)c1C(=O)c1ccc(Br)cc1 | 94.4%
O=C1/C(=C/C=C/c2ccco2)SC(=S)N1c1ccccc1 | 67.8%
O=C(NNc1nc2cc(F)ccc2n2c(CN3CCCC3)ccc12)c1cnccn1 | 18.2%
COc1cc(/C=C2\C(=O)Nc3ccccc32)ccc1OCc1ccc(F)cc1 | 100%
COc1ccc(C2CC(c3ccc(Nc4nc(NCCO)nc(N5CCOCC5)n4)cc3)=Nc3c(N)nc(N)nc3N2)cc1 (stereo not given) | 94.8%
CCC(NC(c1cc2cccc3ccc4cccc1c4c32)c1nnnn1C(C)(C)C)C1CCCCC1 (stereo not given) | 75%
COc1ccc(-n2c(/C=C3\C(=O)Nc4ccccc43)ccc2CO)cc1 | 95.3%
Cc1ccc(S(=O)(=O)N(CC[C@@H]2C[C@H]2c2cc3ccccc3o2)S(=O)(=O)c2ccc(C)cc2)cc1 | 79%
CCC1=Cc2cc(OC)ccc2OC12C=Cc1cc(OC)ccc1O2 (stereo not given) | 65.4%
